Each structure is given as a SMILES string. Records with an inconclusive call do not appear. Values without a mark were called inactive. Active and inactive are the calls of the source. Calls come from the whole dose curve.
% is set by controls: 0 for no effect and ±100 for the full control effect.

The first experiment can be described thus: Primary qHTS for Huh7 cytotoxicity: counterscreen for inhibitors of MERS-S pseudotyped particle cell entry (AID 1479147). Conditions: cell viability read-out; series mostly up to 57.1 µM; activity change, negative = cytotoxicity: at the top concentration. (qHTS replaces the single test concentration by a dilution series.)
Consider `C[C@@H](C1=C(CCN(C)C)Cc2ccccc21)c1ccccn1`, for which the outcome was inactive.

`C=C1C(=C/C=C2\CCC[C@]3(C)[C@@H]([C@H](C)/C=C/[C@@H](O)C4CC4)CC[C@@H]23)C[C@@H](O)C[C@@H]1O`: the “activity change, negative = cytotoxicity” value is -27.5%.

Regarding `NC(=O)Cc1cccc(C(=O)c2ccccc2)c1N`, the “activity change, negative = cytotoxicity” value is -20.7%.

As to `Cc1nnc2n1-c1sc(CCc3ccc(CC(C)C)cc3)cc1C(c1ccccc1Cl)=NC2C` (stereo not drawn), the “activity change, negative = cytotoxicity” value was -0.0334%.

Take `O=C(Nc1ccccc1)OCC(CN1CCCCC1)OC(=O)Nc1ccccc1` (stereo not drawn): the “activity change, negative = cytotoxicity” value was -5.39%.

Regarding `COc1ccc(CN2CCN(C(c3ccc(F)cc3)c3ccc(F)cc3)CC2)c(OC)c1OC`, the “activity change, negative = cytotoxicity” value is -26%.

With `CCOc1ccccc1C(N)=O`, the result was inactive.

On to `OC(CCCN1CCCCC1)(c1ccccc1)c1ccccc1`, for which the “activity change, negative = cytotoxicity” value was 3.41%.

As for `O=C(c1ccc(F)cc1)C1CCN(CCn2c(=O)[nH]c3ccccc3c2=O)CC1`, the “activity change, negative = cytotoxicity” value is -23.3%.

Take `CN(Cc1cc(Br)cc(Br)c1N)C1CCCCC1`: the “activity change, negative = cytotoxicity” value is 2.2%.

On to `CC/C(=C(/CC)c1ccc(O)cc1)c1ccc(O)cc1`, for which the “activity change, negative = cytotoxicity” value is -5.18%.

Consider `COC(=O)C1=C(C)NC(C)=C(C(=O)OC)C1c1ccccc1[N+](=O)[O-]`, for which the “activity change, negative = cytotoxicity” value was -11.9%.

Turning to `Nc1c(NC/C=C\COc2cc(CN3CCCCC3)ccn2)c(=O)c1=O`, the “outcome” value is “inactive [at 26.4 µM]”.

For the compound `CN(C)CCC(c1ccccc1)c1ccccn1` (stereo not drawn), the outcome was inactive.

Turning to `NS(=O)(=O)c1cc2c(cc1Cl)CN(C1CCCCC1)C2=O`, the outcome was inactive.

Regarding `Clc1ccc(C(Cn2ccnc2)OCc2c(Cl)cccc2Cl)c(Cl)c1` (stereo not drawn), the “activity change, negative = cytotoxicity” value is -17.5%.

For `COC(=O)C1=C(C)NC(C)=C(C(=O)OC(C)(C)CN(C)CCC(c2ccccc2)c2ccccc2)C1c1cccc([N+](=O)[O-])c1` (stereo not drawn), the “activity change, negative = cytotoxicity” value was -10.3%.

As to `COC(=O)C1=C(C)NC(C)=C(C(=O)OCCN2CCN(C(c3ccccc3)c3ccccc3)CC2)C1c1cccc([N+](=O)[O-])c1` (stereo not drawn), the result was inactive.

`CC(C)C[C@@H]1[C@H](c2ccccc2)OC(=O)N1CCCN1CCCCCC1`: the “activity change, negative = cytotoxicity” value is -12.3%.

Regarding `CN1CCN(c2c(F)cc3c(=O)c(C(=O)O)cn(CCF)c3c2F)CC1`, the “activity change, negative = cytotoxicity” value was -2.45%.

As to `CN(C)CCOc1ccccc1Cc1ccccc1`, the result was inactive.

`CN(C)[C@@H](CCOc1cccc2ccccc12)c1ccccc1`: the “activity change, negative = cytotoxicity” value was -6.31%.

For `N#C/C(=C1/SC[C@@H](c2ccc(Cl)cc2Cl)S1)n1ccnc1`, the “activity change, negative = cytotoxicity” value is -1.94%.

On to `O[C@@H](COc1cccc2ncccc12)CN1CCN(C2c3ccccc3[C@@H]3[C@H](c4ccccc42)C3(F)F)CC1` (stereo partly drawn), for which the result was inactive.

As for `NC(=NCCCCCCN=C(N)/N=C(\N)Nc1ccc(Cl)cc1)/N=C(\N)Nc1ccc(Cl)cc1`, the “activity change, negative = cytotoxicity” value was -22.8%.

Turning to `CN(C)CCOC(c1ccccc1)c1ccc(Br)cc1` (stereo not drawn), the “activity change, negative = cytotoxicity” value is -6.68%.

For the compound `Cc1cc(C(C)(C)C)cc(C)c1CC1=NCCN1`, the “activity change, negative = cytotoxicity” value was 1.63%.

Consider `C#C[C@]1(O)CC[C@H]2[C@@H]3CCC4=CC(=O)CCC4=C3C=C[C@@]21CC`, for which the “activity change, negative = cytotoxicity” value was -4.25%.

For `CCCCN(CCCC)CC(O)c1cc(Cl)cc2c1-c1ccc(Cl)cc1/C2=C/c1ccc(Cl)cc1` (stereo not drawn), the “activity change, negative = cytotoxicity” value was -2.09%.

Consider `CCCCNc1ccc(C(=O)OCCN(CC)CC)cc1`, for which the “activity change, negative = cytotoxicity” value was -7.9%.

Take `CN1CCC(=C2c3ccccc3CCc3sccc32)CC1`: the outcome was inactive.

As to `COc1ccc(C(Cl)=C(c2ccc(OC)cc2)c2ccc(OC)cc2)cc1`, the “activity change, negative = cytotoxicity” value is -25.2%.

Take `CN(C)CCCOc1nn(Cc2ccccc2)c2ccccc12`: the “activity change, negative = cytotoxicity” value was 1.95%.

Consider `CCN(CC)CCOc1ccccc1C(=O)CCc1ccccc1`, for which the “activity change, negative = cytotoxicity” value is -13.5%.

As to `CC(=O)O[C@]1(C(C)=O)CC[C@H]2[C@@H]3C=C(Cl)C4=CC(=O)CC[C@]4(C)[C@H]3CC[C@@]21C`, the “activity change, negative = cytotoxicity” value was -17%.

Regarding `COCCOC(=O)C1=C(C)NC(C)=C(C(=O)OC/C=C/c2ccccc2)C1c1cccc([N+](=O)[O-])c1` (stereo not drawn), the outcome was inactive.

Turning to `CCCCCCCCCCCCOS(=O)(=O)O`, the “activity change, negative = cytotoxicity” value is 3.54%.

With `O=C(O)c1ccccc1Nc1cc(Cl)ccc1C(=O)O`, the “outcome” value was “inactive [at 26.4 µM]”.

A short description of a further experiment: Primary qHTS for inhibitors of MERS-S pseudo-typed particle cell entry (AID 1479149). Note: nearly all actives have a fitted effect of over 60% in size. Note: potency is the fitted concentration of half-maximal effect. Particulars: MERS-S pseudotyped particle entry, luciferase; series mostly up to 57.1 µM; activity change, negative = inhibition: at the top concentration.
On to `C[C@@H](C1=C(CCN(C)C)Cc2ccccc21)c1ccccn1`, for which the outcome was inactive.

On to `NC(=O)Cc1cccc(C(=O)c2ccccc2)c1N`, for which the “activity change, negative = inhibition” value was -28.2%.

Turning to `Cc1nnc2n1-c1sc(CCc3ccc(CC(C)C)cc3)cc1C(c1ccccc1Cl)=NC2C` (stereo not drawn), the Potency was 20 µM (active).

`CCOc1ccccc1C(N)=O`: the compound was called inactive.

On to `CN(Cc1cc(Br)cc(Br)c1N)C1CCCCC1`, for which the “activity change, negative = inhibition” value was -7.34%.

For `COC(=O)C1=C(C)NC(C)=C(C(=O)OC)C1c1ccccc1[N+](=O)[O-]`, the call was inactive.

Consider `Nc1c(NC/C=C\COc2cc(CN3CCCCC3)ccn2)c(=O)c1=O`, for which the “outcome” value was “inactive [at 26.4 µM]”.

On to `CN(C)CCC(c1ccccc1)c1ccccn1` (stereo not drawn), for which the “activity change, negative = inhibition” value was -3.63%.

Regarding `NS(=O)(=O)c1cc2c(cc1Cl)CN(C1CCCCC1)C2=O`, the outcome was inactive.

Consider `CN1CCN(c2c(F)cc3c(=O)c(C(=O)O)cn(CCF)c3c2F)CC1`, for which the “activity change, negative = inhibition” value is 0.689%.

Consider `CN(C)[C@@H](CCOc1cccc2ccccc12)c1ccccc1`, for which the Potency is 20 µM (active).

In the case of `CN(C)CCOC(c1ccccc1)c1ccc(Br)cc1` (stereo not drawn), the “activity change, negative = inhibition” value was -89%.

Consider `Cc1cc(C(C)(C)C)cc(C)c1CC1=NCCN1`, for which the “activity change, negative = inhibition” value was -3.41%.

`C#C[C@]1(O)CC[C@H]2[C@@H]3CCC4=CC(=O)CCC4=C3C=C[C@@]21CC`: the “activity change, negative = inhibition” value is -22.4%.

`CCCCNc1ccc(C(=O)OCCN(CC)CC)cc1`: the “activity change, negative = inhibition” value is -3.33%.

Regarding `CN1CCC(=C2c3ccccc3CCc3sccc32)CC1`, the Potency is 10 µM (active).

In the case of `COc1ccc(C(Cl)=C(c2ccc(OC)cc2)c2ccc(OC)cc2)cc1`, the compound was called inactive.

Take `CCN(CC)CCOc1ccccc1C(=O)CCc1ccccc1`: the “activity change, negative = inhibition” value was -19.9%.

In the case of `CCCCCCCCCCCCOS(=O)(=O)O`, the compound was called inactive.

For the compound `O=C(O)c1ccccc1Nc1cc(Cl)ccc1C(=O)O`, the “outcome” value was “inactive [at 26.4 µM]”.
